# Results from PubChem BioAssay (Tox21).
# Several values for one entry are separate records, joined by “and”; a condition that tells them apart may be missing. Equal entries are not always repeated. Records with an inconclusive call do not appear. A call without a number means that no potency is given here. Activity calls are given as the source filed them. Unless noted, calls follow the shape of the dose curve; as a rule, active = well fitted curve in the direction sought with a large enough effect in the repeat runs; inconclusive = weak or mixed curves; inactive = no such curve, though single readings can be large; an effect the other way counts as inactive or inconclusive.
# Tests used:
# [1] = qHTS assay to identify small molecule agonists of the RXR signaling pathway - cell viability counter screen (AID 1159529); also: nearly all actives have a fitted effect of over 50% in size; also: potency is read from the fitted curve at half-maximal effect
# Procedure, shortened: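 Compounds dissolved in DMSO were pinned onto HEK 293T cells carrying a beta-lactamase reporter under RXR-alpha control and incubated 16 hr. Cytotoxicity was then quantified by CellTiter-Glo luminescence.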
# [2] = qHTS assay to identify small molecule antagonists of the retinoic acid receptor (RAR) signaling pathway (AID 1159552; also: nearly all actives have a fitted effect of over 50% in size; also: potency is read from the fitted curve at half-maximal effect)
# Procedure, shortened: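 Test chemicals and DMSO controls were pin-transferred onto C3RL4 cells a day after seeding; retinol (1 uM final) followed at once. Luminescent reporter output was quantified after 6 hr of co-incubation and 30 min with detection reagent.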
# [3] = qHTS assay to identify small molecule agonists of the retinoic acid receptor (RAR) signaling pathway (AID 1159553)
# Procedure, shortened: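 Reporter readout comes from luciferase under RARE control in C3RL4 cells; compound exposure lasts 6 hr at 37 C in 5% CO2, and luminescence is recorded following a 30 min room-temperature incubation with reagent.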
# [4] = qHTS assay to identify small molecule antagonists of the estrogen related receptor (ERR) signaling pathway from Tox21 library - cell viability counter screen (AID 1224834); also: nearly all actives have a fitted effect of over 30% in size; also: potency is read from the fitted curve at half-maximal effect
# Procedure, shortened: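 After 17.5 h of compound exposure at 37 C, ERR cells are incubated with CellTiter-Fluor for 30 min and fluorescence intensity serves as the viability measure.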
# [5] = qHTS assay to identify small molecule agonists of the constitutive androstane receptor (CAR) signaling pathway - cell viability counter screen (AID 1224836); also: nearly all actives have a fitted effect of over 45% in size; also: potency is read from the fitted curve at half-maximal effect
# Procedure, shortened: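 23 h treatment, 37 C, 5% CO2. Cell line: HepG2 stably expressing hCAR with a CYP2B6-2.2kb construct. Co-treatment: PK11195, 0.75 uM final. Read-out: CellTiter-Fluor fluorescence intensity.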
# [6] = qHTS assay to identify small molecule antagonists of the constitutive androstane receptor (CAR) signaling pathway - cell viability counter screen (AID 1224837); also: nearly all actives have a fitted effect of over 45% in size; also: potency is read from the fitted curve at half-maximal effect
# Procedure, shortened: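 Counter screen run in HepG2-CYP2B6-hCAR cells: 4 hr settle, compound titration (15 concentrations) with 50 nM CITCO, 23 hr at 37 C/5% CO2, CellTiter-Fluor fluorescence.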
# [7] = molecular target: Nuclear receptor subfamily 1 group I member 3 (Homo sapiens) (UniProt Q14994); experiment: qHTS assay to identify small molecule antagonists of the constitutive androstane receptor (CAR) signaling pathway (AID 1224838);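 also: HepG2 cells stably expressing hCAR with CYP2B6 luciferase reporter stimulated by CITCO; nearly all actives have a fitted effect of over 40% in size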
# Procedure, shortened: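 Cell line: HepG2 double-stable for hCAR and CYP2B6-2.2kb reporter. Agonist: CITCO, 50 nM final. Compounds: 15 concentrations, 24 h, 37 C. Detection: ONE-Glo luminescence.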
# [8] = molecular target: Nuclear receptor subfamily 1 group I member 3 (Homo sapiens) (UniProt Q14994); experiment: qHTS assay to identify small molecule agonists of the constitutive androstane receptor (CAR) signaling pathway (AID 1224839); also: nearly all actives have a fitted effect of over 15% in size; also: potency is read from the fitted curve at half-maximal effect
# Procedure, shortened: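 Compounds tested at 15 concentrations on HepG2 cells stably harbouring hCAR and CYP2B6-2.2kb reporter constructs, co-treated with PK11195 (0.75 uM final), 24 h at 37 C; luminescent reporter signal quantified.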
# [9] = qHTS assay to identify small molecule antagonists of the estrogen related receptor signaling pathway with the pleiotropic PPARgamma coactivator (PGC) from Tox21 10K library - cell viability counter screen (AID 1224840; active = well fitted cell-killing curve with a large enough effect in the repeat runs, not every such curve was filed as active; also: nearly all actives have a fitted effect of over 40% in size; also: potency is read from the fitted curve at half-maximal effect)
# Procedure, shortened: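 Following seeding of 2,000 PGC/ERR cells/well and 6 hours' incubation, test compounds were delivered in DMSO. The plates then sat 17.5 hours at 37 C before a fluorogenic live-cell protease reagent (CellTiter-Fluor) was read after 30 min.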
# [10] = molecular target: Thyrotropin receptor (Homo sapiens) (UniProt P16473); experiment: qHTS assay to identify small molecule agonists of the thyroid stimulating hormone receptor (TSHR) signaling pathway (AID 1224843; calls by dose curve; also: nearly all actives have a fitted effect of over 45% in size; also: potency is read from the fitted curve at half-maximal effect)
# Procedure, shortened: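 Steps: seed 800 TSHR-HEK293 cells per well; add test compound and hold 30 min at ambient temperature; dispense cAMP-d2 then anti-cAMP cryptate; incubate 1 h at ambient; measure fluorescence intensity.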
# [11] = molecular target: Luciferin 4-monooxygenase (Photinus pyralis) (UniProt P08659); experiment: qHTS assay to identify small molecule inhibitors of firefly luciferase (AID 1224835); also: nearly all actives have a fitted effect of over 25% in size; also: potency is read from the fitted curve at half-maximal effect
# Procedure, shortened: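 Biochemical qHTS: compounds run as interplate titrations against purified firefly enzyme, with D-luciferin and ATP each at its KM concentration. Light output recorded by CCD imaging.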
# [12] = qHTS assay to identify small molecule antagonists of the estrogen related receptor signaling pathway with the pleiotropic PPARgamma coactivator (PGC) from Tox21 10K library (AID 1224841; call rule not given here; also: actives are mostly falling curves and most rising ones were filed inactive; nearly all actives have a fitted effect of over 50% in size; also: potency is read from the fitted curve at half-maximal effect)
# Procedure, shortened: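 qHTS antagonist format: PGC/ERR cells, 2k/well, compound in DMSO by pin transfer after 6 h attachment, 18 h treatment at 37 C, One-Glo luminescence read at 30 min.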
# [13] = qHTS assay to identify small molecule antagonists of the retinoid acid receptor (RAR) signaling pathway - cell viability counter screen (AID 1159551); also: nearly all actives have a fitted effect of over 35% in size
# Procedure, shortened: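 Retinol-stimulated (1 uM final) C3RL4 cells, compound 6 h, 37 C; readout CellTiter-Glo luminescence (ATP) after 30 min RT incubation.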
# [14] = qHTS assay to identify small molecule agonists of the estrogen related receptor signaling pathway with the pleiotropic PPARgamma coactivator (PGC) from Tox21 10K library (AID 1224842); also: nearly all actives have a fitted effect of over 15% in size
# Procedure, shortened: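 PGC/ERR reporter cell line, 2,000 cells per well, incubated 6 h at 37 C before 23 nL compound in DMSO was added. After 18 h at 37 C, One-Glo luminescence read following 30 min at room temperature.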
# Chain of Thyrotropin receptor (Homo sapiens) (P16473 whole entry, looked up): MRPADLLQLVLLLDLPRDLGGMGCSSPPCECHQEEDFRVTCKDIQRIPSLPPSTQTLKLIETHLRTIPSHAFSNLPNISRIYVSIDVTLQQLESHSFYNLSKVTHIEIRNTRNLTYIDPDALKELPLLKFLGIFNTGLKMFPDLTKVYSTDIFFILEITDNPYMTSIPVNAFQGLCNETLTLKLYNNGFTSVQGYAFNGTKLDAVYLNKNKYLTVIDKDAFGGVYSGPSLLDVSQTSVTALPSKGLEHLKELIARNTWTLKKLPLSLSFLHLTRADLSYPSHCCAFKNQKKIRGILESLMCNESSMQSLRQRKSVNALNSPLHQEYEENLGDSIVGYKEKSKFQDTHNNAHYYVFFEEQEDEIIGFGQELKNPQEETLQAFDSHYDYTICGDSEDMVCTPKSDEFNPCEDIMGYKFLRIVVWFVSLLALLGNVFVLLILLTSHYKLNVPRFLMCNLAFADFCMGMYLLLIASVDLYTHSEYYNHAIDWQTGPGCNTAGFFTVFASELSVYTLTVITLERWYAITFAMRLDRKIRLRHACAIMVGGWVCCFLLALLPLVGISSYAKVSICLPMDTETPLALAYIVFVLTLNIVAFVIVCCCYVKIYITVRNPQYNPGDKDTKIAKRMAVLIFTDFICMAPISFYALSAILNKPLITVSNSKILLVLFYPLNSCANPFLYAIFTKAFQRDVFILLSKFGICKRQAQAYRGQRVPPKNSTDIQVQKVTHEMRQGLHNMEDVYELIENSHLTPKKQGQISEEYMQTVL
# Chain of Luciferin 4-monooxygenase (Photinus pyralis) (P08659 whole entry, looked up): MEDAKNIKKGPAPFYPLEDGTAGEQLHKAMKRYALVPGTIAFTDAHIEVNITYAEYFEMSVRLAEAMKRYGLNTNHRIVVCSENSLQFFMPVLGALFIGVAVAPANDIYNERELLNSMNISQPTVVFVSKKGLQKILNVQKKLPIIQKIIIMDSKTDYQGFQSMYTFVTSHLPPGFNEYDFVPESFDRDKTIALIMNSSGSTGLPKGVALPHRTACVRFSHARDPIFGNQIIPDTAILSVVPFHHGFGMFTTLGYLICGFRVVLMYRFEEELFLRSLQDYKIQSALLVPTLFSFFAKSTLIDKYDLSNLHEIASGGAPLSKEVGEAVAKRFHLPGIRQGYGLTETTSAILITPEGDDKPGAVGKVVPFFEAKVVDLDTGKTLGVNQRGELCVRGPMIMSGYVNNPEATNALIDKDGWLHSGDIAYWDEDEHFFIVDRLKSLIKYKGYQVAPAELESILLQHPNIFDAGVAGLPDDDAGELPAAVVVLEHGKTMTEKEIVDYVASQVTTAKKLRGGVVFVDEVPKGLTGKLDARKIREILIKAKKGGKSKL
# Chain of Nuclear receptor subfamily 1 group I member 3 (Homo sapiens) (Q14994 whole entry, looked up): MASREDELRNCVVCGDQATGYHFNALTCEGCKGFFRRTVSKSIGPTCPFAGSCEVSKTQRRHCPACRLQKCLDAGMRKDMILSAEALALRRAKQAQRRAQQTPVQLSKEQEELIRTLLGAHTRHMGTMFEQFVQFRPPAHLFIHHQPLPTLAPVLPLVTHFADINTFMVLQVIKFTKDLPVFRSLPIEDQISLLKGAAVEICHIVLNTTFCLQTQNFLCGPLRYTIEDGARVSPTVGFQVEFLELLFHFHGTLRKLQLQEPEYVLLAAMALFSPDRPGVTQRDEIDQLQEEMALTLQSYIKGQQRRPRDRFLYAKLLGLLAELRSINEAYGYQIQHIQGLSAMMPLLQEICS
SMILES,Potency [1],Potency [2],Potency [3],Potency [4],Potency [5],Potency [6],Potency [7],Potency [8],Potency [9],Potency [10],Potency [11],Potency [12],Potency [13],Potency [14]
C=CC(C)(CCC=C(C)C)OC(=O)c1ccccc1N (stereo not given),inactive,inactive,inactive,inactive,inactive,inactive,inactive,inactive,inactive,inactive,–,–,–,–
O=P(OCC(Br)CBr)(OCC(Br)CBr)OCC(Br)CBr (stereo not given),inactive,inactive,inactive,49.2 µM (active) and 51.7 µM (active),–,–,inactive,–,–,inactive,inactive,–,–,–
CC(C)c1ccc(OP(=O)(Oc2ccc(C(C)C)cc2)Oc2ccc(C(C)C)cc2)cc1,19.6 µM (active) and 19.5 µM (active),54.9 µM (active),inactive,–,inactive,inactive,inactive,30.9 µM (active) and 27.3 µM (active) and 48.5 µM (active),inactive,13.8 µM (active) and 15.4 µM (active) and 13.7 µM (active),inactive,–,–,–
CCCC1CCCCN1 (stereo not given),inactive,–,–,inactive,inactive,inactive,–,–,inactive,inactive,inactive,–,–,–
CC(=O)OC(c1ccccc1)C(Cl)(Cl)Cl (stereo not given),inactive,–,–,inactive,inactive,inactive,–,–,–,inactive,inactive,–,–,–
CCCCCCCCn1sccc1=O,1.95 µM (active) and 2.04 µM (active),–,–,27.4 µM (active) and 16.1 µM (active),61.3 µM (active) and 25.5 µM (active),30.7 µM (active) and 5.71 µM (active),–,–,30.7 µM (active) and 11.4 µM (active),–,35.7 µM (active) and 41.8 µM (active),30.7 µM (active),–,–
C1CS1,–,inactive,inactive,inactive,inactive,inactive,inactive,inactive,inactive,inactive,inactive,19.8 µM (active),inactive,–
CCCCCl,inactive,inactive,inactive,inactive,inactive,inactive,–,–,inactive,inactive,inactive,inactive,–,inactive
